The results in this text go back to PubChem BioAssay (NCI).

Holding throughout (test): NCI-60 one-dose screen, 48 h (100 = growth as untreated, 0 = no growth, -100 = all killed)
What all share (conditions): 10 µM unless noted

Assay [1] deals with NCI-H23 lung.
Assay [2] deals with NCI-H226 lung.
The subject of assay [3] is NCI-H322M lung.
The subject of assay [4] is HOP-62 NSCLC.
For assay [5], the system named is NCI-H460 lung.
Assay [6] deals with HOP-92 NSCLC.
Assay [7] concerns A549/ATCC NSCLC.
Assay [8] has as its system 786-0 renal.
The test system of assay [9] is COLO 205 colon.

About 83,000 compounds went through this panel and 20% of them were active in at least one assay; those are over-represented in the sample as a whole.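 96-well plates, one dose, 48 hours. Percent growth reported; active if below 10.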 Unmarked numbers belong to inactive results. Activity calls are given as the source filed them.

Regarding `c1ccc(-c2nc(Nc3nccnn3)c3ccccc3n2)cc1`, the growth in assay [1] was 90.4%; in [2] it was 87.5%; in assay [3] it was 98.1%; in [4], 99.8%; in [5] it was 101%; in assay [6], 105%. For the same compound, the growth in assay [7] is 102%; in assay [8], 96.9%; in assay [9], 107%.

Consider `Oc1c(Cl)cc(Oc2cc(Cl)c(O)c(CN3CCOCC3)c2)cc1CN1CCOCC1`, for which the growth is 99.6% in assay [1]; 92.7% in assay [2]; 96% in assay [3]; 81.2% in assay [4]; 93.4% in assay [5]; 79% in [6]. For the same compound, the growth in assay [7] is 78.7%; in assay [8], 105%; in assay [9], 105%.

In the case of `COc1ccc(C(=O)/C=C/c2ccc(C)cc2)cc1OC`, the growth in [1] was 78.3%; in assay [2], 74.4%; in assay [3] it was 74.6%; in assay [4], 79%; in assay [5] it was 80.9%; in assay [6] it was 52.5%. Further, the growth is 36.3% in assay [7], 85.3% in [8] and 82.8% in assay [9].

With `COc1cc(/C=C/C(=O)CC(=O)/C=C/c2ccc(OC(=O)C3C4CC5CC(C4)CC3C5)c(OC)c2)ccc1OC(=O)C1C2CC3CC(C2)CC1C3` (stereo unspecified), the growth is 104% in [1]; 123% in assay [2]; 92.9% in assay [3]; 99.1% in assay [4]; 120% in [5]; 65.5% in assay [6]. Besides, the figures for the growth in [7], in [8] and in [9] were 102%, 104% and 110%, respectively.

For `Nc1c(C(=O)Nc2cccc(Cl)c2)sc2nc3c(cc12)C(O)CCC3` (stereo unspecified), the growth in [1] was 29.8%; in assay [2], 62.3%; in [3], 62.3%; in assay [4] it was 46.8%; in assay [5] it was 11.2%; in assay [6], 13.6%. Besides, the growth in assay [7] was 24.7%; in assay [8], 53.3%; in assay [9], 5.9% (active).

As to `COc1ccc(NC(=O)c2ccccc2-c2ccccc2)c(C(N)=O)c1`, the growth in assay [1] was 53.7%; in [2], 70.2%; in assay [3], 58.7%; in assay [4] it was 45.3%; in assay [5], 17%; in assay [6], 57.3%. Moreover, the growth in assay [7] was 46.5%; in [8] it was 28.5%; in assay [9], 9.95% (active).

With `COc1ccc(Oc2ccccc2NC(=O)CNC(=O)c2cccc3ccccc23)cc1`, the growth in [1] is 36.7% [5 µM]; in [2], 61.4% [5 µM]; in assay [3] it was 45.5% [5 µM]; in assay [4], 31.5% [5 µM]; in assay [5] it was 11.9% [5 µM]; in assay [6] it was 52.1% [5 µM]. Moreover, the growth in assay [7] was 20.8% [5 µM]; in [8], 30.1% [5 µM]; in assay [9] it was -20% [5 µM] (active).

For `COc1cc(/C=C/C(=O)c2c(C)n([O-])c3ccccc3[n+]2=O)cc(OC)c1OC`, the growth in assay [1] was 54.9%; in [2] it was 86.5%; in assay [3], 49%; in assay [4], 105%; in [5], 20.6%; in [6], -0.517% (active). The growth in assay [7] is 51.4%; in assay [8], 65.9%; in assay [9], 55.9%.

Regarding `COc1cnc2c(c1)C(=O)c1c-2n(CCCN2CCOCC2)c(=O)c2cc(F)ccc12`, the growth was -15% (active) in assay [1]; -64.5% (active) in assay [2]; 8.18% (active) in assay [3]; -23% (active) in assay [4]; -32.9% (active) in assay [5]; -13.5% (active) in [6]. Also, the growth in assay [7] was -29.2% (active); in [8], -60.1% (active); in assay [9], -8.99% (active).

Consider `CCCCCCCCCCOC(C)=O`, for which the growth was 113% in [1]; 98.6% in [2]; 107% in [3]; 108% in assay [4]; 110% in [5]; 89.3% in assay [6]. Moreover, the growth was 106% in [7], 114% in [8] and 116% in assay [9].

Take `Cc1nn(-c2ccccc2)c2nc(N)c(C3=NCCO3)nc12`: the growth is 96.9% in assay [1]; 93.6% in assay [2]; 89.5% in assay [3]; 81.2% in assay [4]; 97.7% in [5]; 43.6% in assay [6]. Moreover, the growth in [7] was 86.5%; in assay [8], 99.7%; in assay [9] it was 94.1%.

As to `CCCCN=C(N)c1ccc(OCCSCCOc2ccc(C(N)=NCCCC)cc2)cc1`, the growth in assay [1] is 40.4%; in assay [2], 59.2%; in assay [3] it was 69.2%; in assay [4], 67.7%; in assay [5], 30.3%; in [6], 40.1%. The growth in assay [7] was 19.5%; in assay [8], 82.5%; in assay [9], 7.64% (active).

Turning to `O=C(CNC(=O)c1cccc2ccccc12)Nc1ccccc1Oc1ccc(O)cc1`, the growth was 37.2% [5 µM] in [1]; 62.7% [5 µM] in assay [2]; 41.3% [5 µM] in assay [3]; 35.7% [5 µM] in [4]; 14.5% [5 µM] in assay [5]; 77.5% [5 µM] in assay [6]. Moreover, the results for the growth in [7], in assay [8] and in [9] were 27.4% [5 µM], 29.3% [5 µM] and 5.7% [5 µM] (active), respectively.

Regarding `N#CC1c2ccccc2C=CN1C(=O)N(c1ccccc1)c1ccccc1` (stereo unspecified), the growth is 66.6% in assay [1]; 95.9% in assay [2]; 103% in assay [3]; 101% in assay [4]; 101% in assay [5]; 45.6% in assay [6]. Further, the figures for the growth in assay [7], in assay [8] and in assay [9] were 91.4%, 95.5% and -41.6% (active), respectively.
